Screen size: about 1,500 compounds; about 430 (29%) were called active. No rule for the calls is given here. A selection follows. Results with a measured potency or affinity are listed apart.

A short description of the assay: insulin secretion activators without glucose, dose response, counter-screen for glucose-dependent insulin secretion activators, cell-based, INS-1E, Gaussia luciferase, luminescence, cherry-pick (AID 977606). To be noted: INS-1E Gaussia luciferase insulin secretion, no glucose, 100% = twice neutral-control luminescence; series mostly up to 35 µM.
As to `O=C(O)C1Cc2c([nH]c3ccccc23)C(c2ccc3c(c2)OCO3)N1` (stereo unspecified), the call was inactive.
With `COc1cc2c(cc1OC)-c1cc(NCc3ccccn3)nc(=O)n1CC2` the entry was “inactive”.
Then `CCOc1ccc(CCNS(=O)(=O)c2cn(C)cn2)cc1OCC`, with “inactive”; and `CC(=O)N1CCN(C(=O)COC(=O)c2ccc(S(C)(=O)=O)cc2)CC1`, with “inactive”.
For `CC(C)(C)NC(=O)N1c2ccccc2Sc2ccccc21`, the result was inactive.
Consider `CCn1ncc2c1C(=O)NC1c3ccccc3C(=O)N21` (stereo unspecified), for which the compound was called inactive.
As for `O=C(NNC(=O)c1cc2cc3ccccc3nc2s1)c1cccc(C(F)(F)F)c1`, the result was inactive.
With `Cc1cc(C)cc(C(=O)NC(=S)Nc2ccc(-c3cc4ccccc4oc3=O)cc2)c1` the entry was “inactive”.
With `C=CCn1c(-c2csc(-c3ccc(OC)c(OC)c3)n2)n[nH]c1=S`, the call was inactive.
As to `COc1ccc(-c2nc(CCl)cs2)cc1OC`, the compound was classed as inactive.
For `O=C(c1ccccc1)N(C(=O)c1ccccc1)N1CCCC1`, the compound was classed as inactive.
On to `CN(c1ccc(C(=O)N2CCN(Cc3ccccc3)CC2)cc1)S(=O)(=O)c1ccccc1`, for which the compound was classed as inactive.
Turning to `CCCn1nc(NC(=O)c2ccco2)c2cc3ccccc3nc21`, the outcome was inactive.
`CCn1nc(NC(=O)c2ccco2)c2cc3ccccc3nc21`: the call was inactive.
With `O=C1c2cccnc2C(Nc2ccc(F)c(Cl)c2)N1Cc1cccs1` (stereo unspecified), the compound was classed as inactive.
For the compound `CCOc1ccccc1OCCC(=O)NNC(=O)Cn1nc(C)cc1C`, the outcome was inactive.
Then `CCOc1cc(/C=N/NC(=O)CCn2nnc3ccccc32)ccc1O`, with “inactive”.
On to `N#CCc1nn(-c2ccccc2)c2ncnc(N)c12`, for which the outcome was inactive.
Take `CN(C)CCCN(C(=O)c1ccco1)c1nc2c(F)cccc2s1`: the compound was classed as inactive.
In the case of `O=C(c1cccnc1)N(Cc1ccccc1)c1ccccc1`, the compound was classed as inactive.
Take `COc1ccc(-c2nc(N3CCC(C)CC3)[nH]c(=O)c2C#N)cc1`: the call was inactive.
As to `COc1ccc(-c2ccc(SCc3cccnc3)nn2)cc1OC`, the compound was called inactive.
Then `CC(C)CCN(CC(=O)NCc1ccc(F)cc1)S(=O)(=O)c1ccccc1F`, with “inactive”.
Then `O=C(NN(Cc1ccccc1)Cc1ccccc1)c1ccccc1`, with “inactive”.
Turning to `O=C(COC(=O)C1CCC1)NC(=O)c1ccccc1`, the compound was called inactive.
Take `O=C(c1ccc2c(c1)OCO2)N1CCN(S(=O)(=O)c2ccccc2)CC1`: the call was inactive.
As for `O=C(O)c1ccc(S(=O)(=O)NCc2ccc3c(c2)OCO3)cc1`, the compound was called inactive.
On to `OC(c1ccc(Cl)cc1)C(CN1CCOCC1)c1ccccc1` (stereo unspecified), for which the compound was classed as inactive.
Then `CC(C)OCC(O)CN1CCC(Cc2ccccc2)CC1` (stereo unspecified), with “inactive”.
Then `COC(=O)CN(c1cccc(C)c1)S(=O)(=O)c1ccccc1`, with “inactive”.
For the compound `COCCNC(=O)c1ccc(N(C)S(=O)(=O)c2ccc(OC)c(OC)c2)cc1`, the outcome was inactive.
With `CCOc1ccc(-c2nc(CSc3nnc(N)s3)cs2)cc1OC`, the compound was classed as inactive.
`C=CCNC(=O)COc1coc(CN2CCN(C(=O)c3ccco3)CC2)cc1=O`: the compound was called inactive.
Then `C=C[C@@]1(C)CC(=O)[C@]2(O)[C@@]3(C)[C@@H](O)CCC(C)(C)[C@@H]3[C@H](O)[C@H](OC(C)=O)[C@@]2(C)O1`, with “inactive”; and `Nc1nc(N)nc(-c2ccc(Cl)cc2)n1`, with “inactive”; and `Cc1cccc(-c2cc3nc4c(c(N5CCCC(O)C5)n3n2)CCC4)c1` (stereo unspecified), with “inactive”.
Turning to `C=C1[C@@H](O)[C@H](CC(C)C)N(Cc2ccccc2Br)S1(=O)=O`, the compound was classed as inactive.
As for `CCn1nnc(NC(=O)c2sc3ccccc3c2Cl)n1`, the outcome was inactive.
With `Cc1c(NC(=S)NC(=O)c2sc3ccccc3c2Cl)cccc1C(=O)O` the entry was “inactive”; with `Fc1ccc(-c2csc3nnc(SCc4cccnc4)n23)cc1`, “inactive”; with `CC(C)(C)OC(=O)N1CCCN(C(=O)c2ccc(Cl)cc2)CC1`, “inactive”.
Take `COc1nc(Nc2ccccc2)nc(OC)n1`: the result was inactive.
Turning to `CC1(C)N=C(c2ccccc2)C(c2ccccc2)=N1`, the result was inactive.
For `COc1ccc2nc3ccccc3nc2c1NC(=O)c1ccc(Cl)cc1`, the call was inactive.
Consider `Cc1c(C)n(CCCN(C)C)c2ncnc(Nc3ccccc3)c12`, for which the outcome was inactive.
With `COc1ccc(C)c(-n2c(=O)n(Cc3ccccc3)c(=O)c3[nH]cnc32)c1` the entry was “inactive”; with `COc1ccc(CCn2nnc(-c3ccc(NC(C)=O)c(Cl)c3)n2)cc1`, “inactive”.
Take `Cc1ccc(OCC(=O)NC(C)c2ccccc2)cc1` (stereo unspecified): the result was inactive.
Take `NC(=O)COC(=O)c1ccccc1Oc1ccccc1`: the call was inactive.
With `Fc1ccc(-c2cc(C(F)(F)F)nc(-n3cncn3)n2)cc1`, the compound was called inactive.
In the case of `CCOC(=O)Nc1ccc2c(c1)Sc1ccccc1N2C(=O)CCN1CCOCC1`, the compound was classed as inactive.
Then `CCOC(=O)c1cnc2c(cnn2C)c1Oc1ccc(OC)cc1`, with “inactive”; and `CCNc1nc(CC)nc2c1oc1ccccc12`, with “inactive”; and `CCCCn1c(-c2ccncc2)nc2c1c(=O)[nH]c(=O)n2CC(C)C`, with “inactive”.
With `COCCn1c(-c2ccc3ccccc3c2)nc2c1c(=O)[nH]c(=O)n2CC(C)C` the entry was “inactive”; with `Cc1cc(S(=O)(=O)NCc2cccnc2)ccc1F`, “inactive”; with `Cc1cccn2cc(CCNS(=O)(=O)c3cccs3)nc12`, “inactive”.
Then `COc1cc2ccc(C(C)=NNC(N)=S)cc2cc1OC`, with “inactive”.
Turning to `O=C(Nc1ccnn1C1CCN(C2CCC2)CC1)c1ccccc1Cl`, the outcome was inactive.
With `CC1Cc2ccccc2N1C(=S)NC(=O)c1cccc(Br)c1` (stereo unspecified) the entry was “inactive”; with `O=S(=O)(NCC1CCCO1)c1ccc(Cl)nc1` (stereo unspecified), “inactive”; with `Cc1ccccc1-n1nc2c(c1NC(=O)c1cc3ccccc3oc1=O)CS(=O)(=O)C2`, “inactive”.
With `CC(C)CC(=O)Nc1c2c(nn1-c1ccc(F)cc1)CS(=O)(=O)C2` the entry was “inactive”; with `O=C1N(c2ccccc2)c2ccccc2[C@]12C[C@H](O)CO2`, “inactive”; with `CC(C(=O)Nc1ccc2[nH]c(=O)[nH]c2c1)N1CCN(Cc2ccc3c(c2)OCO3)CC1` (stereo unspecified), “inactive”.
Take `O=C(c1ccco1)N1CCN(C2CN(Cc3ccccc3)S(=O)(=O)C2)CC1` (stereo unspecified): the compound was classed as inactive.
Then `COc1ccc(-c2nnc3sc(-c4ccco4)nn23)cc1OC`, with “inactive”; and `COc1ccc(-c2nc(C(=O)O)cs2)cc1OC`, with “inactive”; and `COc1ccc(-c2ccncc2)cc1OC`, with “inactive”.
For `Cc1ccc2nc(N3CCN(C(=O)CCCC(=O)O)CC3)nc(-c3ccccc3)c2c1`, the call was inactive.
Take `COc1ccc(-c2nnn(Cc3nc(N)nc(N4CCOCC4)n3)n2)cc1OC`: the result was inactive.
For `COc1ccc(-c2cc(-c3ccco3)[nH]c(=O)c2C#N)cc1OC`, the result was inactive.
Turning to `CC(C)C(C(=O)NCc1ccco1)N(CC1CCCO1)C(=O)CNS(=O)(=O)c1ccc(F)cc1` (stereo unspecified), the compound was called inactive.
As to `COc1cccc(-n2c(=O)n(Cc3ccccc3)c(=O)c3[nH]cnc32)c1C`, the compound was called inactive.
With `CCOc1nc(NC(=O)NS(=O)(=O)c2cccc(Cl)c2)nc(-c2ccccc2)n1`, the compound was classed as inactive.
Turning to `COc1ccccc1-n1cnc2sc(C)c(C)c2c1=O`, the compound was classed as inactive.
With `CCCCNC(=O)O[C@H]1C[C@@H]2CCN3C(=O)CCC[C@H]([C@H]1CC)[C@H]23`, the compound was classed as inactive.
As to `COc1ccc(CCNS(=O)(=O)c2cccc(C)c2)cc1OC`, the compound was classed as inactive.
With `O=C(c1ccccc1F)N1CCCC(N2CCN(Cc3ccc4c(c3)OCO4)CC2)C1` (stereo unspecified), the call was inactive.
Then `CCNC(=O)C1(C)CCCN1Cc1cccc(C(F)(F)F)c1` (stereo unspecified), with “inactive”; and `CCN(CC)CCCN=C1N[C@@H](c2ccccc2)C(C(=O)OC)=C(C)N1CC`, with “inactive”; and `COc1ccc(S(=O)(=O)N(C)c2ccc(C(=O)N3CCCC3)cc2)cc1OC`, with “inactive”.
Regarding `CCN(CC)C(=O)c1ccccc1NS(=O)(=O)c1ccc(C)cc1`, the compound was called inactive.
With `CCN(CCC(=O)O)c1ccccc1` the entry was “inactive”; with `CCCCC(=O)N(C)c1c(CC)nc2c(OCc3ccc(C(F)(F)F)cc3)cccn12`, “inactive”; with `C=C(C)n1c(=O)n(Cc2ccccc2C)c2ccccc21`, “inactive”.
`CCOC(=O)N1CCN(S(=O)(=O)N2CCCC(C(=O)NCc3cc(OC)ccc3OC)C2)CC1` (stereo unspecified): the compound was classed as inactive.
In the case of `CCCNC(=O)C1(C)CCN(C(=O)c2cccc(C(F)(F)F)c2)C1` (stereo unspecified), the compound was called inactive.
With `COc1cc(C(F)(F)F)c(C(=O)NCc2cccc(Cl)c2)cn1` the entry was “inactive”; with `CCn1cc(S(=O)(=O)NCCc2ccc(OC)c(OC)c2)cn1`, “inactive”; with `O=C(Nc1nnc(-c2ccc(Cl)cc2)o1)NC1CCCCC1`, “inactive”.
With `COc1cc2cnc(-c3ccsc3)cc2cc1OC`, the compound was classed as inactive.
Turning to `CCOC(=O)C1CCCN(C(=O)c2cccnc2Oc2ccccc2)CC1` (stereo unspecified), the outcome was inactive.
Consider `CCc1cccc(NC(=O)C2CCCN2S(=O)(=O)c2ccc3c(c2)n(C)c(=O)c(=O)n3C)c1` (stereo unspecified), for which the outcome was inactive.
As for `CCOC(=O)c1ccc(S(=O)(=O)N2CCC(C(=O)Nc3nnc(C)o3)CC2)cc1`, the outcome was inactive.
Consider `Cc1cccc(C)c1OCCCn1ccnc1`, for which the compound was called inactive.
On to `CCSc1ncnc2sc3c(c12)CCC3`, for which the call was inactive.
Consider `O=C1c2cccnc2C(Nc2cccc(F)c2)N1Cc1ccco1` (stereo unspecified), for which the outcome was inactive.
Turning to `C[C@@H]1CN([C@H](C)CO)C(=O)CCCn2nncc2CO[C@H]1CN(C)C(=O)Nc1ccnc(N2CCOCC2)c1`, the outcome was inactive.
For the compound `Cc1ccc(-c2nc(C#N)c(NCC3CCCO3)o2)cc1` (stereo unspecified), the call was inactive.
For the compound `CCOc1ccc(Nc2oc(-c3cccc(Cl)c3)nc2C#N)cc1`, the compound was called inactive.
For `CN1CCN(C(=O)c2cccc(-c3cnc4cnc(-c5ccccc5Oc5ccccc5)cn34)c2)CC1`, the outcome was inactive.
As to `N#Cc1ccc(-c2ccc3c(c2)[C@@H]2[C@@H](CCN2C(=O)C2CCCC2)[C@@H](CO)N3)cc1`, the result was inactive.
On to `COc1ccccc1C(=O)N/N=C(\C)CC(=O)Nc1ccc2c(c1)OCCO2`, for which the result was inactive.
Consider `COc1ccc(-n2c(=S)[nH]c3cc(C(=O)Nc4ccc(OC)c(OC)c4)ccc3c2=O)cc1`, for which the compound was called inactive.
Take `C=CCc1ccccc1Oc1cc(OC)nc(N)n1`: the call was inactive.
Consider `COc1ccccc1CNC(=O)CCNS(=O)(=O)c1ccc2[nH]c(=O)oc2c1`, for which the outcome was inactive.
Then `COc1ccc(-c2ccc(SCc3ccccn3)nn2)cc1OC`, with “inactive”.
With `CC1(C(=O)NCc2ccccc2)CN(S(C)(=O)=O)CC(=O)N1C1CC1` (stereo unspecified), the outcome was inactive.
As to `CC(C)NC(=O)C1(C)CCN1Cc1cccc(C#N)c1` (stereo unspecified), the result was inactive.
For the compound `Cc1ccccc1CN(C)Cc1cc(=O)oc2c(C)c(C)ccc12`, the call was inactive.
